Assay results taken from the supplement of paper PMC6555819.

Columns and labels:
Test in all cases: PBM binding z-score (relative to random genomic background probes); higher = stronger binding; sequences stand for … in GC…GCGATTGACAGCGTAGAATGAAGG
[1] = tested on: RARb homodimer (NR concentration 270 nM)
Method in brief: (§1)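 Ligand-free nuclear receptor dimers were applied to custom Agilent 4×180K protein-binding microarrays whose double-stranded probes carried direct-repeat seeds, single-nucleotide variants, half-site ablations and random human genomic background sequences in 34-nt variable regions. Incubation lasted 1 h. Binding z-scores were computed against the random background probes from regression-normalized fluorescence.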

[2] = tested on: RARg:RXRa (NR concentration 270 nM, RXRa partner concentration 90 nM)
Method in brief: as §1

[3] = tested on: RARg homodimer (NR concentration 270 nM)
Method in brief: as §1

[4] = tested on: RXRa DBDmut IVT, anti-RXR (DBD mutation: RXRa K156A/R161A, NR concentration 90 nM)
Method in brief: as §1

[5] = tested on: RXRa homodimer (NR concentration 180 nM)
Method in brief: as §1

[6] = tested on: THRa:RXRa (NR concentration 90 nM, RXRa partner concentration 90 nM)
Method in brief: as §1

[7] = tested on: THRa homodimer (NR concentration 90 nM)
Method in brief: as §1

[8] = tested on: VDR:RXRa (NR concentration 270 nM, RXRa partner concentration 90 nM)
Method in brief: as §1

[9] = tested on: VDR homodimer (NR concentration 270 nM)
Method in brief: as §1

| Sequence | PBM binding z-score [1] | PBM binding z-score [2] | PBM binding z-score [3] | PBM binding z-score [4] | PBM binding z-score [5] | PBM binding z-score [6] | PBM binding z-score [7] | PBM binding z-score [8] | PBM binding z-score [9] |
| --- | --- | --- | --- | --- | --- | --- | --- | --- | --- |
| GCGACTGGGGCAAAGCAAGTTACCATAAGGTTGG | 0.158 | 0.0953 | 0.244 | -0.247 | 0.26 | 0.526 | -0.346 | -0.206 | -0.341 |
| ATAGCAAGGTGATCGTGAGGTCGTTGATACTAAC | 1.29 | 2.12 | 0.811 | 0.231 | 1.31 | 3.2 | 1.8 | 2.94 | 1.97 |
| CAAACTAGGTCAAGGTCACAGTCGGTTTGTGCCA | 5.15 | 6.22 | 6.99 | 2.66 | 5.94 | 4.67 | 4.75 | 5.06 | 4.27 |
| CAAACTAGGTCAAAGGTCTAAGTCGAGCCAACCA | 2.9 | 4.76 | 4.45 | 1.96 | 4.93 | 3 | 0.688 | 2.98 | 1.09 |
| CGTCCAAGGTCAATGCTAGGTCAATGAAAGCATT | 5.08 | 7.66 | 6.89 | 3.4 | 5.18 | 4.57 | 3.59 | 5.33 | 3.48 |
| CCTGGGAGGACAGAAGGTCAGAGCTGTCCGCTTT | 3.38 | 3.49 | 3.63 | -0.277 | 1.92 | 2.69 | 0.124 | 1.04 | 0.289 |
| CCAACTAGGTCACCGGAAGGTCAAAGTCCGCATG | 5.63 | 8.38 | 7.43 | 2.32 | 7.28 | 4.43 | 3.16 | 5.87 | 3.75 |
| GGAACGAGGGCGTTCGAGTTGATAGCATGGCGAT | -0.589 | 0.0515 | 0.202 | 2.26 | -0.0265 | 2.16 | -1.11 | 2.22 | 2.02 |
| ATCTCTAGGTAACCCAGTTCAGTGAATGCCGAAC | 0.825 | 0.714 | 0.439 | 0.564 | 0.828 | 1.45 | 0.872 | 2.74 | 1.39 |
| ACTCGGAGCACAAAGGTCAGAGCTACGCCAGTGA | 4.45 | 5.16 | 5.11 | 0.345 | 4.98 | 2.63 | -0.28 | 3.58 | 0.477 |
| CGAACTAGGTCAATGACAGTGAATCTCCGCACGC | 2.77 | 3.48 | 4.07 | 1.91 | 2.36 | 2.2 | 0.673 | 1.15 | 0.425 |
| ATCTCTAGGTAAGACTCAGATCAGTGAAGAACGC | -0.0502 | 0.253 | 0.295 | 0.0225 | 0.0293 | 0.242 | 0.333 | 0.238 | 0.414 |
| CGAACTAGGTCAGAACAGGACAATGAAGGATGAT | 2.03 | 2.55 | 3.32 | 0.605 | 1.37 | 3.62 | 0.458 | 1.11 | 0.155 |
| AGAACGAGGGCACTCTGAGTTGATAGCAGAGTAG | 0.374 | 1.4 | 1.55 | 2.21 | 0.823 | 1.29 | -0.153 | 1.88 | 1.73 |
| AGAATCAGGTTATACGTAGATCAGGGAAGAAAGT | 0.65 | 0.789 | 0.919 | 0.474 | 0.757 | 1.17 | 0.768 | 0.368 | 0.381 |
| TCTAGTTGGTCAAAGGTCACACCCTCGAAATGCG | 5.03 | 6.9 | 6.12 | 2.29 | 8.03 | 4.02 | 2.2 | 5.06 | 3.2 |
| AGTCAAAGTTCAGGTCGAGGTAACGTAAAGCACG | 3.87 | 4.95 | 4.97 | 3.14 | 3.08 | 4.18 | 2.7 | 3.41 | 2.75 |
| CCTCGGAGGACGGAAGGTCAGAGCTGTCCGCTTT | 2.97 | 2.49 | 2.14 | -0.0504 | 1.69 | 1.94 | -0.304 | 0.873 | -0.0606 |
| CCAAGCAGGCCAGGGTCACTCAAGCATTTCGCTT | 2.75 | 3.16 | 2.36 | 0.375 | 3.22 | 3 | 1.15 | 2.55 | 1.51 |
| GTCCCAAGGTGAATAGGTCGTTGATGAGTAGGCG | 2.13 | 2.88 | 1.42 | -0.179 | 1.67 | 2.06 | 0.76 | 0.855 | 0.582 |
| ATATGTAGGTTAGCTGGGGTCATTCTGACTAGGC | 3.66 | 3.88 | 2.79 | 2.08 | 5.12 | 5.12 | 3.04 | 6.29 | 5.3 |
| ATCCCTAGGTAAAGATAGTTCAGTGAATGCAAAT | 1.19 | 0.428 | 0.526 | 0.103 | 0.295 | 0.844 | 0.169 | 0.829 | 0.524 |
| CAAACTAGGTCACAGAGGTCAAAGCCCGTGCGTA | 5.57 | 7.25 | 7.63 | 3.22 | 7.75 | 4.82 | 2.99 | 7.81 | 6.06 |
| CAAACTAGGTCAAGGTCGAAGTCGGTTTGTGCCA | 3.74 | 4.38 | 5.12 | 2.45 | 3.49 | 3.55 | 2.45 | 3.27 | 2.48 |
